Screens as filed in PubChem.
Only some compounds are listed: those with a hit (about 22% of all), similar ones and a draw of the others.
Shiga toxin inh: blocks Shiga toxin action in Vero cells. AID 2315. Vero cells, Shiga toxin protein synthesis inhibition reporter. inhibition, % at 38.7 µM. actives 9.2% (n = 290,000); in the data active = inhibition mostly above about 28%, no sharp cut-off; inactive = mostly below about 43%
LmPK inh: LmPK (Leishmania mexicana) enzyme inhibition; Q27686; purified LmPK, Kinase-Glo ATP luminescence, 1 h; Potency, µM (top dose mostly 57.5 µM), most hits filed as inhibitors; actives 0.37% (n = 290,000)
Target sequence (Q27686 whole entry, looked up): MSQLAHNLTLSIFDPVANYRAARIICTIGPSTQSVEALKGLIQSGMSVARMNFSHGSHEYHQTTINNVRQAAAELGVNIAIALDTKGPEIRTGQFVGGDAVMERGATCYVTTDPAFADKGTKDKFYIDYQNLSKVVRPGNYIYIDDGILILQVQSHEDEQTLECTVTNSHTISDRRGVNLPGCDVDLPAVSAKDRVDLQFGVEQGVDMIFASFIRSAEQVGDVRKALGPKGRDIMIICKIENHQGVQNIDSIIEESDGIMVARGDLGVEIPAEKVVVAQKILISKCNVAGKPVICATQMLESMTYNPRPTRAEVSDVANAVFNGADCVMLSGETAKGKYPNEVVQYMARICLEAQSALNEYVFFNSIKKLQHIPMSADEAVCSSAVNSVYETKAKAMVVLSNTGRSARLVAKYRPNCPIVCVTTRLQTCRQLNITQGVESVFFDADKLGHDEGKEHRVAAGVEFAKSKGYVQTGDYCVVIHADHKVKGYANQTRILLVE
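Kinase-Glo luminescence read after 1 h RT reaction of 0.1 nM LmPK with 0.5 mM PEP and 0.1 mM ADP. Activity scaled between uninhibited and enzyme-free controls.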
Cycloheximide cs: affects cycloheximide protein synthesis inhibition readout, counter-screen; cell reporter, cycloheximide protein synthesis inhibition counterscreen; max response, %; actives 12% (n = 300,000); AID 2314; in the data active = max response mostly above about 13%, no sharp cut-off; inactive = mostly below about 14%; note: read at 38.3 µM for the half of the compounds with a filed dose
Pf growth 96h: inhibits malaria parasite growth, 96 h; Potency, µM (titrated, usually from 28.7 µM), most hits filed as inhibitors; actives 6.9% (n = 320,000); AID 504834; P. falciparum luciferase reporter growth, 96 h
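Two parasite generations (96 h, 37 C, 5% CO2) of compound exposure in infected erythrocytes (0.05% parasitemia, 2% hematocrit). Luciferase-reporter P. falciparum; decreased luminescence indicates inhibited growth, aimed at apicoplast-acting delayed death.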
Pf growth 48h: inhibits P. falciparum growth in the first generation, 48 h | P. falciparum luciferase growth in erythrocytes, 48 h | Potency, µM (doses to about 28.7 µM), usual class: inhibitors | actives 5.9% (n = 310,000)
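Firefly luciferase activity from engineered P. falciparum reports growth; inhibitors lower the luminescent signal. Cultures contained 2% hematocrit erythrocytes at 0.1% final parasitemia.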
Numbers stand for hits; i = inactive; ? = inconclusive; nt = no result given. Unless noted, calls come from the whole dose curve; as a rule, active = well fitted inhibition curve with a large enough effect; inconclusive = small, poorly fitted or top-dose-only effect, or another doubt; inactive = no such curve, though single readings can be large or run the other way.

SMILES	Shiga toxin inh	LmPK inh	Cycloheximide cs	Pf growth 96h	Pf growth 48h
CSc1nnc(Nc2ccccc2C)s1	i	i	16	9.3µM	nt
CCN(CC)c1ccc(NC(=O)c2cccc(C)c2OC)c(C)c1	86.6	i	65.0	i	i
CCOC(=O)N1CCC(N2Cc3cccc(C(=O)Nc4ccc(N(CC)CC)cc4C)c3C2=O)CC1	i	i	i	0.738µM	?
COc1ccc(S(=O)(=O)N2CCN(C(=O)c3cc(-c4ccc(C)cc4)n[nH]3)CC2)cc1	i	i	i	i	?
COc1ccc(-c2cc(C(=O)Nc3cccc(S(=O)(=O)NCc4ccco4)c3)c3ccccc3n2)cc1OC	i	i	21	?	2.1µM
COc1ccc2cc(C(=O)NCCc3ccccc3)[nH]c2c1	i	i	21.6	i	i
C/C(=C\C(=O)c1ccccc1)NCc1ccc(F)cc1	109.8	i	59.6	?	?
O=C(c1ccc(Cl)c(Cl)c1)N1CCC(=O)N(C(COCc2cccc(C(F)(F)F)c2)Cc2ccccc2)CC1 (stereo not drawn)	i	i	i	13µM	?
O=C1C=C(NCc2ccccc2)CCC1	i	i	i	i	i
Cn1c(SCc2nnc(-c3ccc(F)cc3)o2)nnc1C1COc2ccccc2O1 (stereo not drawn)	i	i	i	?	?
CSc1nnc2ccc(-c3ccccn3)nn12	i	i	i	i	?
O=C1C2CCCN2C(=O)N1CCCCN1CCN(c2ccccc2)CC1 (stereo not drawn)	i	i	i	i	i
CS(=O)(=O)N(Cc1ccc(C(=O)NCCSc2ccccn2)cc1)c1ccccc1	i	i	i	?	i
COc1ccccc1-c1cc(C(=O)NCc2ccc(F)cc2)no1	i	i	i	i	i
CC(C)NCCCCOc1ccc(Br)cc1Cl	i	i	i	i	?
CC(C)(C)c1ccc(C(=O)NCc2nnc(SCC(=O)NC3CCCCC3)o2)cc1	i	i	i	i	i
CCOc1ccc2c(c1)C(=O)c1cc(OCC(=O)O)ccc1-2	i	i	i	i	i
N/C(=N\OC(=O)c1cnn(-c2ccccc2)c1C(F)(F)F)c1ccc(C(F)(F)F)cc1	i	i	i	i	i
O=C(N/N=C/c1ccccc1OC(F)F)C1=COCCO1	63.6	i	27.4	i	i
Cc1c(Cl)c([N+](=O)[O-])nn1Cc1ccc(C(=O)N/N=C\c2cccc(Br)c2)o1	i	i	i	?	9.3µM
S=C(NCCc1ccccc1)Nc1ccccn1	92	i	39	?	i
CS(=O)(=O)N(CC(=O)Nc1ccc2c(c1)OCCO2)Cc1ccccc1	i	i	i	nt	i
COc1ccccc1-c1ccc(SCc2ccccc2F)nn1	66	i	29	i	i
CCC(Oc1ccccc1)C(=O)N1CCC(C(N)=O)CC1 (stereo not drawn)	42	i	18	nt	i
Brc1ccccc1-c1nnc(CSc2nnnn2-c2ccccc2)o1	54	i	29	i	i
SMILES	Shiga toxin inh	LmPK inh	Cycloheximide cs	Pf growth 96h	Pf growth 48h
COC(=O)c1ccc(CSc2nc3c(c(=O)n2-c2ccccc2)SCC3)o1	i	i	i	?	10.4µM
COC(=O)CNC(c1ccccc1)c1cc(C)ccc1NC(=O)c1cccc(Cl)c1 (stereo not drawn)	i	i	i	13µM	?
CC(C)n1c(SCC(=O)c2ccc3c(c2)OCCO3)nc2c1c(=O)n(C)c(=O)n2C	i	i	i	i	i
CCOC(=O)c1c(N)sc(C(=O)OCCOC)c1C	59	i	35	i	i
O=C(NC1CCCCC1)C(c1ccccc1)N(Cc1ccco1)C(=O)Cn1cnc2ccccc21 (stereo not drawn)	i	i	i	i	3.7µM
COc1cc(C)ccc1OCCOCCOc1ccccc1Br	i	i	i	2.6µM	i
CCc1ccc(/C=c2\s/c(=C\C(=O)C(C)(C)C)[nH]c2=O)cc1	i	i	i	nt	3.29µM
O=C(CC(=O)Nc1ccccc1[N+](=O)[O-])Nc1ccccc1[N+](=O)[O-]	i	i	i	i	i
O=C(NC(=S)N1CCN(c2nc(-c3ccccc3)cs2)CC1)c1cncc(Br)c1	i	i	i	?	?
COc1ccc(/C=N/NC(=O)c2nnn(-c3nonc3N)c2-c2cccs2)cc1OC	i	i	i	?	?
O=C(c1ccc(CSc2nc3ccncc3[nH]2)cc1)N1CCCCC1	i	i	i	12µM	i
C=CCN1C(=O)C(Cc2ccccc2)SC1=Nc1ccc(C(=O)O)cc1 (stereo not drawn)	i	i	i	?	i
Brc1ccccc1OCCOCCOc1cccc2cccnc12	i	i	i	?	i
CCC(C)(CC(=O)Nc1nccs1)c1ccccc1 (stereo not drawn)	i	i	i	i	nt
COc1cccc(NC(=O)C2CCC(CNS(=O)(=O)c3cccc4cccnc34)CC2)c1 (stereo not drawn)	i	i	i	?	?
COc1ccc2[nH]c(C(=O)O)c(NC(=O)c3cc(OC)c(OC)c(OC)c3)c2c1	i	i	i	i	i
O=C(O)c1cc(=O)c2cc(Cl)ccc2o1	i	i	i	i	i
CCCn1nc(C(=O)OCC(=O)Nc2cccc(OC)c2)c2ccccc2c1=O	i	i	i	i	i
CCc1cccc2c(C(=O)CSc3nnc(-c4ccncc4)n3C)c[nH]c12	i	i	i	10µM	?
O=C(COC(=O)Cc1c(F)cccc1Cl)NC1CCS(=O)(=O)C1 (stereo not drawn)	nt	nt	nt	i	i
Cc1ccc(NC(=S)NCCc2ccccc2)c(C)c1	i	i	17	i	?
FC(F)(F)c1ccc(Cl)c(N/N=C/c2ccc(N3CCOCC3)s2)c1	i	i	i	7.4µM	?
C=CC[n+]1c(-c2ccc(C)cc2)csc1Nc1ccc(NC(C)=O)cc1	i	i	i	i	?
Nc1c(-c2ccccc2)cnn1-c1ccccc1	87	?	44	i	i
Cc1ccc(NC(=O)C2CCCN(c3nccc(C)n3)C2)c(C)c1 (stereo not drawn)	i	i	i	i	i
SMILES	Shiga toxin inh	LmPK inh	Cycloheximide cs	Pf growth 96h	Pf growth 48h
COc1ccc(-n2c(=O)[nH]c3cc(C(=O)NCCc4ccccc4)ccc3c2=O)cc1OC	i	i	i	i	?
C=CCN(CC=C)C(=S)NC(=O)c1ccc(OC)c(Br)c1	i	i	i	15µM	10µM
CCOC(=O)C1(Cc2ccc(OC)cc2)CCN(C(=O)CCN2CCCC2=O)CC1	i	i	16.9	i	?
COc1cc(/C=C/C(=O)c2c(O)ccc3c(C)cc(=O)oc23)ccc1O	i	i	i	?	?
O=C(Nc1ccc(Oc2cccnc2)cc1)C1CCN(Cc2cccc(Cl)c2)CC1	i	i	i	i	?
CCCCn1c(N)c(N(CCC(C)C)C(=O)CCCc2nc3ccccc3s2)c(=O)[nH]c1=O	i	i	i	15µM	i
COc1cccc(CN2CCNC(=O)C2CC(=O)NCCOc2cccnc2)c1 (stereo not drawn)	i	i	i	i	i
CC(NC(=O)Cc1cccs1)c1ccccc1 (stereo not drawn)	i	i	i	i	i
Cc1noc(C)c1COc1ccc(C(=O)OCC(=O)c2ccc3c(c2)OCCO3)cc1	i	i	i	i	i
